Experimental data taken from PubChem BioAssay AID1508600 (Functional Genomics Laboratory (NCATS/FGL), 2020).
The whole screen tested about 53,000 sequences, of which about 3,700 (7%) were called active. Only a selection was taken, and actives are over-represented in it overall. Values without a mark were called inactive.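 The calls were made as follows: active = gene knockdowns whose robust z-score for IL-1 alpha signal is at least 2 or at most -2, so actives lie on both sides; inactive = the rest.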

Experiment: Components of the Cytosolic LPS Sensing Pathway: Gene Identification via Genome-wide siRNA Screen;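 also: robust z of the log signal after scaling to non-targeting control siRNA wells of the plate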
Details: RAW264.7 macrophages, IL-1a HTRF, actives lie on both sides, screened at 100 nM (by protocol), cells primed 5 h with Pam3CSK4 first
Summary of the method: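 RAW264.7; siRNA 100 nM final, RNAiMAX, 48h 37 degrees C; Pam3CSK4 5 h; LipidA + TransIT-TKO 24 h; IL-1a HTRF; CellTiter-Glo viability; robust z vs negative-control median.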

Sequence | z-score
GGAGAUUCUGUGCAAUGCATT against Dnajc12 | -0.0758
GUCAAAGCACCAUUUGAGUTT against Vmn1r8 | -0.842
CCAACACUGAGCUCAGAAGTT against Igfbp2 | -1.34
GGAAAGGAGAGGUGUGUUCTT against Asb7 | 0.431
GGAUCAGGAGCUGUUUGGATT against Adamtsl4 | 1.05
GCUGACCUAUUCUGAUCCATT against Chchd4 | -0.223
GCAGAUUGUGCAGCUAGCATT against Pax4 | 0.452
GGAUCUGACACACAUGAUCTT against Med16 | 2.3 (active)
GGUCAAUAUCCUCGGACAUTT against Hsd17b13 | -0.386
CCUAAUGUACACUAACUAUTT against Hsd17b14 | 1.84
GGAACUGAUAAACUACUCUTT against Olfr1126 | -2.08 (active)
CGAAAUGAAAACUUCCUGGTT against Mab21l1 | 0.989
GGAAGUUUUGUUCCUGCAUTT against Nars2 | -0.0244
GGAGGAUCCUGCUAUUCCATT against 4930583K01Rik | -2.24 (active)
GGUGAUAGUACUGUCAGCCTT against Olfr1225 | -0.517
GGCCAUCAGAGCUACACUUTT against Gpa33 | 0.806
GGUACUUUACACUGAACAATT against Serpinb13 | 2.91 (active)
GCCUGUUCCGCCAUUCAUGTT against Flii | -0.2
UAUUUCUCCCUUGCUGGUATT against Gm5168 | 1.18
GCGAGUUUUUGGAUGGUAGTT against Slc4a3 | 0.243
CCAGAUUCUAUAAUAGAGUTT against Gabrp | -0.232
GGAAAAAAUCUGCAUCCGATT against Neu1 | -0.415
GGAAUGGACCUCAAAAUUGTT against Vmp1 | 0.532
GGGCCUCAUCUUUGUGGUATT against Arf5 | 0.359
GUUCAAGACGGAGAAGAGGTT against Gpr27 | 3.03 (active)
GGAAACUGAAAAACAGAGUTT against Xbp1 | -0.957
GGUUAUCUUGAAUAAAGCUTT against Zfp346 | -0.303
GGUCCAGAUUGCUUAGAUGTT against Zbtb11os1 | -0.398
GGAUGUGCUGACCUUACAGTT against Gaa | 2.35 (active)
GGAAACCUUUACCAUAAACTT against Epdr1 | -2.35 (active)
